Our source for the inhibition values is PubChem BioAssay AID1962 (The Scripps Research Institute Molecular Screening Center, 2009).

What is called inhibition is the change of the read-out against control, counted positive when it falls.

Screen size: about 300,000 compounds; about 2,500 (0.83%) were called active. The list comes from a sample in which actives are over-represented; it also holds similar structures and randomly drawn compounds. Unmarked numbers belong to inactive results.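 How the source made its calls: active means inhibition above the mean of all tested compounds plus 3 SD, set per screening campaign (cut at about 24% in these data); inactive means the rest.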

The experiment concerns tRNA 2'-phosphotransferase TPT1 (Candida albicans SC5314). Kind of experiment: tRNA 2'-phosphotransferase blockers, C. albicans – biochemical, fluorescence polarization, primary screen (AID 1962).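 Further: plate controls were DMSO alone for no effect and ferristatin control at 100 nM for full effect.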 As to conditions: recombinant caTPT1, FP RNA substrate dephosphorylation; at 5 µM; hits give high values. (In fluorescence polarisation assays a small probe gives low polarisation when free and higher when bound to something large.)
As to `O=C(O)c1ccc(/C=C2\SC(=S)N(NC(=O)c3ccc(Br)cc3)C2=O)cc1`, the inhibition is 5.29%.
`O=C(O)C(c1ccccc1)N1C(=O)/C(=C\c2ccc(-c3cccc(Cl)c3)o2)SC1=S` (stereo not given): the inhibition was 134% (active).
As to `CC(C)CN1CCNC(=O)C1CC(=O)N(C)CC1CCOCC1` (stereo not given), the inhibition was -5.14%.
With `Nc1ccc(C(=O)Nc2ccccc2N)cc1`, the inhibition is -2.37%.
For the molecule `COc1ccc(C(CCN(Cc2ccc(OC)c(OC)c2)C(=O)CCl)c2ccccc2)cc1` (stereo not given), the inhibition is 2.12%.
With `CC1=C(C(=O)OC2CCCCC2)C(c2ccccc2F)NC(=O)N1` (stereo not given), the inhibition was 1.28%.
Next, `O=C(CN1C(=O)NC2(CCCCC2)C1=O)NCCc1c[nH]c2ccccc12`: -3.99%; `CCOc1nnc(C)c2c(C)n(-c3cccc(Cl)c3)nc12`: 24.6% (active).
Turning to `O=C(N/N=C/c1ccc([N+](=O)[O-])cc1)c1c[nH]c2ccccc12`, the inhibition was 1.12%.
Next, `Cc1ccc(Nc2ccccc2N)cc1`: 38.5% (active).
As to `N#CC1=C(N)Oc2c(ccc3cccnc23)C1c1ccncc1` (stereo not given), the inhibition was 0.31%.
As for `COc1ccc2ccccc2c1CNc1nnnn1C`, the inhibition was -1.06%.
With `Cc1cc(/C=C2/C(=N)N3C(=NC2=O)SN=C3S(C)(=O)=O)c(C)n1-c1ccccc1` the figure was 4.75%.
With `Cc1ccc(Cc2nc(-c3cccc(C)c3)no2)cc1` the figure was 1.83%; with `CC(C)c1ccc(Nc2nnc(SCC(=O)c3nnc(-c4ccccc4)o3)s2)cc1`, 42% (active).
Take `CC(=O)Nc1ccc(S(=O)(=O)NCC(=O)OCc2cc(=O)oc3ccc4ccccc4c23)cc1`: the inhibition is 2.61%.
With `CS(=O)(=O)c1ccc2c(c1)SC1=NC(=O)/C(=C/c3ccco3)C(=N)N12` the figure was 62.9% (active).
With `CS(=O)(=O)N(CC(=O)N/N=C/c1ccccn1)c1ccc(Oc2ccccc2)cc1` the figure was -0.87%; with `O=C(CN1C(=O)NC(Cc2ccccc2)(Cc2ccccc2)C1=O)NCC1CCCCC1`, 0.35%; with `Cn1cc[n+](C)c1COc1ccc(C=O)cc1`, -0.82%.
Next, `C/[N+]([O-])=C\c1ccc([N+](=O)[O-])o1`: -5.74%.
For `Nc1c(C(=O)c2cccs2)sc2nsc(SCCN3CCCCC3)c12`, the inhibition was 68.2% (active).
Consider `CNc1nc2c(C)cccn2c(=O)c1C=Nc1ccc(OC)cc1`, for which the inhibition was 1.1%.
Next, `Cc1nn2c(=O)cc(COC(=O)c3ccc(NC(=O)C(C)(C)C)cc3)nc2s1`: -2.53%; `CCC(C)CCN1CCN=C1N(C)C` (stereo not given): 0.6%; `CCOC(=O)/C(C#N)=C/c1ccc(N2CCN(Cc3ccccc3)CC2)cc1`: 48% (active).
With `CCOc1cc(-c2cc(-c3ccc(NC(C)=O)cc3)nc(N)c2C#N)ccc1O` the figure was 2.32%; with `NC1=C([N+](=O)[O-])C(c2ccccc2)C2=C(CCCC2=O)O1` (stereo not given), 2.19%; with `OCC[C@H]1C[C@@H](O)[C@H](O)[C@]2(OCCCc3ccccc32)O1`, -4.69%.
As to `NS(=O)(=O)c1ccc(CNC(=O)c2cnccn2)cc1`, the inhibition was -3.97%.
With `COc1cc(/C=N\Nc2nc(-c3cccs3)c(NC(C)=O)s2)ccc1O` the figure was -0.53%; with `CCOc1ccc(CNC(=O)C2CCCN(c3nnc(C)c4c(C)n(-c5ccccc5)nc34)C2)cc1` (stereo not given), 1.81%.
With `Cc1ccc(Nc2nc(C)cc(C)c2C(N)=O)cc1` the figure was -2.11%; with `Cc1ccc([C@@H]2CC=C(C(=O)O)[C@H](c3cccc(Cl)c3)N2S(=O)(=O)c2ccc(C)cc2)cc1`, -3.07%; with `Cc1nc2ccccc2nc(=O)c1NNc1ccc([N+](=O)[O-])cc1`, 33% (active).
Next, `O=C1OC(/C=C/c2ccccc2)=NC/1=C/c1ccco1`: 1.61%; `O=C(O)CCC(=O)NCc1ccc(C(=O)O)cc1`: -6.54%.
Turning to `CCN(CC)c1ccc(/C=N/Nc2nc(C)cc(C)n2)c(O)c1`, the inhibition was 25.2% (active).
For `CO[C@@H]1[C@@H](OC(N)=O)[C@@H](O)C(Oc2ccc3c(O)c(NC(=O)c4ccc(O)c(CC=C(C)C)c4)c(=O)oc3c2C)OC1(C)C` (stereo not given in full), the inhibition was -0.98%.
Turning to `Cc1cc(C)nc(N/N=C/c2ccncc2)n1`, the inhibition is 3.38%.
As to `NS(=O)(=O)c1ccc(NC(=S)NNC(=O)c2cccs2)cc1`, the inhibition is -0.11%.
As for `CCOC(=O)c1oc2c(CN3CCN(CCO)CC3)c(O)c(CC)cc2c(=O)c1-c1nc2ccccc2s1`, the inhibition is -0.54%.
As for `CCOc1ccc2c(=O)c(-c3ccc4c(c3)OCCCO4)c(C)oc2c1`, the inhibition is 2.18%.
Next, `CC(C)(C)c1ccc(C(=O)NCCn2c(N)c(C#N)c3nc4ccccc4nc32)cc1`: 9.05%.
For the molecule `Cn1c(-c2ccc(C(F)(F)F)cc2)cc2onc(-c3ccccc3)c2c1=O`, the inhibition is 1.56%.
Next, `CCOc1cc(/C=C2/C(=N)N3OC(C)=CC3=NC2=O)ccc1OC`: 6.06%; `COc1ccc(Cc2nc(-c3ccccn3)no2)cc1OC`: 48.4% (active); `CCN1C(=O)N[C@@H](c2ccccc2)[C@H](C(C)=O)[C@H]1C`: 1.78%.
Consider `COCCCn1c(-c2cccs2)nc2nc3ccccc3nc21`, for which the inhibition was -0.91%.
Next, `C#CCOCCOCCOCCNc1nc(N2CCN(C(=O)CCCCCCCCCCNC(=O)[C@H](CCCCN)n3cc(C)nn3)CC2)nc(N2CCN(C(=O)CCCCCCCCCCNC(=O)[C@H](CO)n3cc(CCCSC)nn3)CC2)n1`: 0.52%; `Cc1c(CC(=O)NCCCCCC(=O)O)c(=O)oc2cc3occ(-c4ccccc4)c3cc12`: -0.72%; `CC1CCN(C(=O)c2ccc(CSc3ccc(Cl)cc3)cc2)CC1`: -4.05%.
With `COc1cc(N2CCCC2)c(OC)cc1/C=C(/C#N)c1cccc(Br)c1` the figure was 103% (active).
Take `C#CCOCCOCCOCCNc1nc(N2CCN(C(=O)CCCCCCCCCCNC(=O)[C@H]([C@@H](C)CC)n3cc(CCCCN=C(N)N)nn3)CC2)nc(N2CCN(C(=O)CCCCCCCCCCNC(=O)[C@H](CO)n3cc(CCCSC)nn3)CC2)n1`: the inhibition was -0.55%.
With `Cc1ccccc1S(=O)(=O)N1[C@@H](c2cccc(Cl)c2)C(C(=O)O)=CC[C@H]1c1ccc(Cl)cc1` the figure was -1.82%; with `CCC(C)CN1CCC(CO)(Cc2ccccc2Cl)CC1` (stereo not given), -0.69%.
For `COCCn1cnc2c1c(=O)n(CC(=O)NN)c(=O)n2Cc1ccccc1`, the inhibition was -3.43%.
Next, `O=C(C[n+]1cc(Br)cc2ccccc21)c1ccc(F)cc1`: 25.1% (active); `Cc1cc(C)n(CCC(=O)N2CCN(S(=O)(=O)c3ccc(C)c(C)c3)CC2)n1`: -1.67%; `COc1ccc(NC(=O)c2sccc2SCC#N)cc1`: -1.53%.
